# From PMC5700166
# Numbering of substitutions follows the chain as printed.
# Columns and labels:
# Experiment in all cases: protein-binding microarray (PBM); PBM: ~300 nM protein, 6 mM HEPES pH 7.8, 80 mM KCl, 0.5 mM EDTA, 0.5 mM EGTA, 6% glycerol, 35 ng/ul poly-dIdC, 1% milk, 1 h, room temperature; Ap Aiptasia and Nv Nematostella (sea anemones) / Co Capsaspora / Aq Amphimedon (sponge) / Dm Drosophila / Hu human; RHD is the Rel homology domain; high values mean tight binding
# Conditions in all cases: dsDNA, one strand shown
# GST-Dm-Relish = target: T1, GST-Dm-Relish (Drosophila melanogaster, UniProt Q94527 99-473)
# T1 sequence: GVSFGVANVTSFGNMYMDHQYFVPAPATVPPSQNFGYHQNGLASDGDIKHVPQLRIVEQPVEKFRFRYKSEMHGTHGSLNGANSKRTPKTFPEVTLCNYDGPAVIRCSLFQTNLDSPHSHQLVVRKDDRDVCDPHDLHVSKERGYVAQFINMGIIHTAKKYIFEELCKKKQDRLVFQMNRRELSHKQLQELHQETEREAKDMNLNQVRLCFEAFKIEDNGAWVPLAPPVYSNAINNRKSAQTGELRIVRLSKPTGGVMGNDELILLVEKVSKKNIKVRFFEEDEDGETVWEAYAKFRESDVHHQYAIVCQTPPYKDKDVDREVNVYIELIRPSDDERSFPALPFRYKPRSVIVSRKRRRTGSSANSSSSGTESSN
# GST-Aq-NF-kB = target: T2, GST-Aq-NF-kB (Amphimedon queenslandica, UniProt A9Y5G7 2-389)
# T2 sequence: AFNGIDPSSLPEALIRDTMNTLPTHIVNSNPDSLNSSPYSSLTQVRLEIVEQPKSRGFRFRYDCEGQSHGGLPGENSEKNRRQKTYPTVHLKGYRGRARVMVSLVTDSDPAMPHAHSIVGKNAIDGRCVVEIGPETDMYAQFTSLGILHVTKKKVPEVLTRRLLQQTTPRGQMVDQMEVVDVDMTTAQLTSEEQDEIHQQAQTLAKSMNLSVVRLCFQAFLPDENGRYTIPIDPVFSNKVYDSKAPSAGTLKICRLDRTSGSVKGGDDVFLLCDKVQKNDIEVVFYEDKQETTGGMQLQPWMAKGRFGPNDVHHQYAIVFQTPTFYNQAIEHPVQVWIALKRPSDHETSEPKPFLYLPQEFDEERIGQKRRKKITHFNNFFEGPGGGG
# GST-Hu-p50 = GST-Hu-p50 (Homo sapiens, UniProt P19838 7-356)
# GST-Ap-NF-kB RHD = target: T3, GST-Ap-NF-kB RHD (Exaiptasia pallida (Aiptasia), UniProt A0A913YAJ5 2-422)
# T3 sequence: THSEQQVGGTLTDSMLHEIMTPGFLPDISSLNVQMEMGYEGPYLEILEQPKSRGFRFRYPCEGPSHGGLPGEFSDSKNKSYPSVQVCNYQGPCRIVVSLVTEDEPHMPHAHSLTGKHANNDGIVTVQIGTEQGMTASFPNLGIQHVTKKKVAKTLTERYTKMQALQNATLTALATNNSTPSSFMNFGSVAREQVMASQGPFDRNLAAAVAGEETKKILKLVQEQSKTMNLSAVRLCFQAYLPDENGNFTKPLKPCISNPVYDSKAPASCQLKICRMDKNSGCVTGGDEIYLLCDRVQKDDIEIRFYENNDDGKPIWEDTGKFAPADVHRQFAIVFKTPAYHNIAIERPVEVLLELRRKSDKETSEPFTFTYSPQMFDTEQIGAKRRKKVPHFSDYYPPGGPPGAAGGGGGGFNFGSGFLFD
# [1] = target: T4, GST-Nv-NF-kB (Cys allele) (Nematostella vectensis, UniProt E5G601 2-411)
# T4 sequence: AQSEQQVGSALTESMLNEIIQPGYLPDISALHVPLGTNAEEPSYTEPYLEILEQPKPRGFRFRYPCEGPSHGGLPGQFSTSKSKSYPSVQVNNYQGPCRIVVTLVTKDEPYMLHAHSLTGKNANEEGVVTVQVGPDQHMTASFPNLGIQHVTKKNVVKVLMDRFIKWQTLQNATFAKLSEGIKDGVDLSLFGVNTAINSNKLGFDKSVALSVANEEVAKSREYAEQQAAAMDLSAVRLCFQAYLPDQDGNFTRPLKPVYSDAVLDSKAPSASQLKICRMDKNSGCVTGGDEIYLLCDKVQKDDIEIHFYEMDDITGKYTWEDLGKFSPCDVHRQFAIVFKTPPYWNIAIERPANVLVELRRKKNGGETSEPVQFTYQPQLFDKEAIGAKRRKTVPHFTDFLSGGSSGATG
# GST-Co-NF-kB = target: T5, GST-Co-NF-kB (Capsaspora owczarzaki, UniProt F1ARL5 200-546)
# T5 sequence: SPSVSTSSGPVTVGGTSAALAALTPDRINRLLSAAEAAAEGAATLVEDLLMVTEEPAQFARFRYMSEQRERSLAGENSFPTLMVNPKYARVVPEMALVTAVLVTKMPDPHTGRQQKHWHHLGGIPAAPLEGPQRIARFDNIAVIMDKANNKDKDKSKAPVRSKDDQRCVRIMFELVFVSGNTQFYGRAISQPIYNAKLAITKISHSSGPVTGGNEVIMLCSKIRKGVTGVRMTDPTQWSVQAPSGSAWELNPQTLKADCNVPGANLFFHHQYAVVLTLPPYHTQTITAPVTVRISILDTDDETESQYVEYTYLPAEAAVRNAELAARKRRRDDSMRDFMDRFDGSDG
# [2] = target: T6, GST-Nv-NF-kB (Ser allele) (Nematostella vectensis, UniProt A7UNT2 2-411)
# T6 sequence: T4 sequence with Q21R, C66S, S207N, E215Q, V217A, E225K, A268E, D399E
# GST-Hu-p50, sequence (P19838 7-356): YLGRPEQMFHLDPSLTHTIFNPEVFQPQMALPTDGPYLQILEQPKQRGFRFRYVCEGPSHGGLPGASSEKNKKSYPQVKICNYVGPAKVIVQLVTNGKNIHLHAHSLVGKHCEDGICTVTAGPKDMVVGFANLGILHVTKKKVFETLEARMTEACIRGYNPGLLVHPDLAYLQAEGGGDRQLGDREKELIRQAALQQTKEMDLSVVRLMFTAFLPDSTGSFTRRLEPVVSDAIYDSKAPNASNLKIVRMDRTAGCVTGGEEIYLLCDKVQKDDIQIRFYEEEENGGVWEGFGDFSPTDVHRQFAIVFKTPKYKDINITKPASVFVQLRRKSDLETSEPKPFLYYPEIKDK
Sequence,binding signal (GST-Dm-Relish),binding signal (GST-Aq-NF-kB),binding signal (GST-Hu-p50),binding signal (GST-Ap-NF-kB RHD),binding signal [1],binding signal (GST-Co-NF-kB),binding signal [2]
CCGATTAACATCAGGAAATTTACTGATGTTAATCGGGTCTTGATTCGCTTGACGCTGCTG,1.36 z-score,1.54 z-score,1.51 z-score,–,–,–,–
CCGATTAACATCAGGAATTGCCCTGATGTTAATCGGGTCTTGATTCGCTTGACGCTGCTG,–,4.94 z-score,–,1.16 z-score,2.2 z-score,–,–
CCGATTAACATCAAGCCTGTCCCTGATGTTAATCGGGTCTTGATTCGCTTGACGCTGCTG,–,1.77 z-score,–,2.01 z-score,1.27 z-score,–,–
CCGATTAACATCAGGGCATGCCCTGATGTTAATCGGGTCTTGATTCGCTTGACGCTGCTG,–,4.01 z-score,–,1.37 z-score,1.29 z-score,–,–
CCGATTAACATCATAGTCCCATGTGATGTTAATCGGGTCTTGATTCGCTTGACGCTGCTG,–,2.36 z-score,–,2.47 z-score,2.41 z-score,–,–
CCGATTAACATCAGGACCGTCCCTGATGTTAATCGGGTCTTGATTCGCTTGACGCTGCTG,–,6.42 z-score,–,4.25 z-score,3.73 z-score,–,–
CCGATTAACATCAGGAATTTTCATGATGTTAATCGGGTCTTGATTCGCTTGACGCTGCTG,1.12 z-score,1.37 z-score,1.36 z-score,–,–,–,–
CCGATTAACATCAAGAAAATTCCTGATGTTAATCGGGTCTTGATTCGCTTGACGCTGCTG,1.53 z-score,1.97 z-score,1.07 z-score,–,–,–,–
CCGATTAACATCAGTCCCTAAGCTGATGTTAATCGGGTCTTGATTCGCTTGACGCTGCTG,–,4.16 z-score,–,1.75 z-score,3.07 z-score,–,–
CCGATTAACATCAAAATTCCGGGTGATGTTAATCGGGTCTTGATTCGCTTGACGCTGCTG,1.53 z-score,1.67 z-score,1.74 z-score,–,–,1.33 z-score,–
CCGATTAACATCAGGAGCTTCCCTGATGTTAATCGGGTCTTGATTCGCTTGACGCTGCTG,–,3.47 z-score,–,1.1 z-score,1.03 z-score,–,–
CCGATTAACATCAGGAATTTTTATGATGTTAATCGGGTCTTGATTCGCTTGACGCTGCTG,1.94 z-score,1.99 z-score,1.39 z-score,–,–,–,–
CCGATTAACATCAGGAACCTCCCTGATGTTAATCGGGTCTTGATTCGCTTGACGCTGCTG,–,4.17 z-score,–,1.92 z-score,2.34 z-score,–,–
CCGATTAACATCAGGCAGTTCCCTGATGTTAATCGGGTCTTGATTCGCTTGACGCTGCTG,–,3.41 z-score,–,1.39 z-score,1.3 z-score,–,1.25 z-score
CCGATTAACATCAAAAATTTCCATGATGTTAATCGGGTCTTGATTCGCTTGACGCTGCTG,1.53 z-score,1.53 z-score,1.32 z-score,–,–,–,–
CCGATTAACATCACACCCCCCCGTGATGTTAATCGGGTCTTGATTCGCTTGACGCTGCTG,4.46 z-score,3.38 z-score,–,4.06 z-score,3.09 z-score,4.58 z-score,3.09 z-score

Sequence,binding signal (GST-Dm-Relish),binding signal (GST-Aq-NF-kB),binding signal (GST-Hu-p50),binding signal (GST-Ap-NF-kB RHD),binding signal [1],binding signal (GST-Co-NF-kB),binding signal [2]
CCGATTAACATCAACCTCCCCCCTGATGTTAATCGGGTCTTGATTCGCTTGACGCTGCTG,4.38 z-score,4.25 z-score,–,5.79 z-score,3.9 z-score,6.38 z-score,3.61 z-score
CCGATTAACATCAAATATTTCCCTGATGTTAATCGGGTCTTGATTCGCTTGACGCTGCTG,4.25 z-score,6.66 z-score,–,3.87 z-score,6.57 z-score,5.89 z-score,6.99 z-score
CCGATTAACATCAACCAATTCCCTGATGTTAATCGGGTCTTGATTCGCTTGACGCTGCTG,–,3.16 z-score,–,2.49 z-score,3.94 z-score,1.83 z-score,3.98 z-score
CCGATTAACATCAGGCGTTTCCCTGATGTTAATCGGGTCTTGATTCGCTTGACGCTGCTG,1.54 z-score,4.39 z-score,–,2.18 z-score,3.27 z-score,1.83 z-score,2.59 z-score
CCGATTAACATCACGGGGGGGAATGATGTTAATCGGGTCTTGATTCGCTTGACGCTGCTG,5.39 z-score,5.91 z-score,–,6.98 z-score,5.54 z-score,9.46 z-score,6.1 z-score
CCGATTAACATCACAATTTTCCCTGATGTTAATCGGGTCTTGATTCGCTTGACGCTGCTG,2.17 z-score,5.58 z-score,–,4.54 z-score,6.45 z-score,5.61 z-score,7.95 z-score
CCGATTAACATCAACCCCCCCCATGATGTTAATCGGGTCTTGATTCGCTTGACGCTGCTG,5.75 z-score,4.01 z-score,–,5.53 z-score,4.32 z-score,4.94 z-score,3.55 z-score
CCGATTAACATCAGACGTGGGAATGATGTTAATCGGGTCTTGATTCGCTTGACGCTGCTG,–,2.21 z-score,–,1.19 z-score,1.45 z-score,2.5 z-score,1.48 z-score
CCGATTAACATCAGGGAATACACTGATGTTAATCGGGTCTTGATTCGCTTGACGCTGCTG,2.61 z-score,3.68 z-score,–,2.66 z-score,2.43 z-score,2.5 z-score,2.21 z-score
CCGATTAACATCAACCTTTCCCCTGATGTTAATCGGGTCTTGATTCGCTTGACGCTGCTG,1.62 z-score,4.44 z-score,–,5.33 z-score,6.21 z-score,6.19 z-score,7.66 z-score
CCGATTAACATCAGGGAAACTACTGATGTTAATCGGGTCTTGATTCGCTTGACGCTGCTG,5.85 z-score,5.64 z-score,–,3.54 z-score,4.2 z-score,3.89 z-score,4.47 z-score
CCGATTAACATCACATCTTCCCCTGATGTTAATCGGGTCTTGATTCGCTTGACGCTGCTG,2.45 z-score,4.78 z-score,–,4.99 z-score,6.11 z-score,6.39 z-score,7.12 z-score
CCGATTAACATCAACGTGGGGCGTGATGTTAATCGGGTCTTGATTCGCTTGACGCTGCTG,–,1.15 z-score,–,1.07 z-score,1.14 z-score,1.11 z-score,1.09 z-score
CCGATTAACATCAAAATTCCCTCTGATGTTAATCGGGTCTTGATTCGCTTGACGCTGCTG,5.36 z-score,6.5 z-score,–,5.17 z-score,7.29 z-score,3.2 z-score,7.2 z-score
CCGATTAACATCAATAAATTCCCTGATGTTAATCGGGTCTTGATTCGCTTGACGCTGCTG,5.85 z-score,5.34 z-score,–,4.18 z-score,7.04 z-score,4.25 z-score,7.28 z-score
